# Screening data (PubChem BioAssay)
# Pf Dd2 growth – qHTS Primary assay for Inhibitors of Plasmodium falciparum Dd2 growth in vitro; actives 4.3% (n = 120,000); AID 1347417, 2020; Potency, µM (titrated, usually from 28.9 µM), for the others: at the top dose activity, negative = inhibition, hits mostly inhibitors; P. falciparum Dd2 growth, SYBR Green, 72 h; active = well fitted inhibition curve with a large enough effect;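 also: plate controls were DMSO vehicle for no effect and reference drug for full effect; nearly all actives have a fitted effect of over 65% in size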
#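 Readout: SYBR Green fluorescence, 485 nm excitation, 535 nm emission, after ~16 h lysis at 37C. Before that, Dd2-infected red cells (2.5% hematocrit) grew 72 h with compound, 29 uM top final concentration.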
# The depositor's hits bear a star; i = inactive; [ ] = dose if it differs, or a comment. Only a selection was taken, and hits are over-represented in it overall. Potency is read from the fitted curve at half-maximal effect.
SMILES,Pf Dd2 growth
O=C1COCC2(CN1)CN(c1ccc(Oc3ccccc3)cc1)C2,i
CN(CCN1CCCCCC1)C(=O)c1cc(COc2ccccc2)[nH]n1,7.94µM*
COc1cccc(Nc2cc3c(cn2)CN(C(C)=O)CCN3)c1,i
COc1ccc(Nc2cnc3ccc(-c4ccc(OC)c(OC)c4)nn23)cc1,1.12µM*
CC(C)(C)OC(=O)N1CCC(c2c(C(=O)NCc3ccccc3)cnn2-c2cccc(F)c2)CC1,10µM*
Cc1ccsc1CN1CCC2(CC1)Cc1ccccc1CNC2=O,-36.2%
COc1cc(Cl)c(C)cc1NC(=O)C1CCCN(c2ncnc3onc(-c4ccc(F)cc4)c23)C1 (stereo unspecified),11.2µM*
CCOC(=O)c1c(C)n(-c2ccc(OC)cc2)c2ccc(OC(=O)COc3ccccc3)cc12,11.2µM*
Cc1noc(C2CC3(CCN(C(=O)c4ocnc4C)CC3)CN2C)n1 (stereo unspecified),-13.5%
Cc1cccc(CN2CC[C@@H]3OCC(=O)N(Cc4ccc(O)cc4)[C@H]3CC2)c1,-15.1%[44.1 µM]
COCCC(=O)N1CCC2(CC1)CC(N(Cc1ccccc1)C1CC1)CCO2 (stereo unspecified),i
COc1ccc(-c2nn3c(=O)cc(CN4CCN(C(=O)COc5ccc(F)cc5)CC4)nc3s2)cc1,-6.8%
O=C(c1ccc(Cl)cc1)N1CC2(CCCN2Cc2ccc(Cl)cc2)Cc2ccccc21 (stereo unspecified),10µM*
CC(C)c1nc2c(c(-c3ccc(Cl)cc3)n1)CCN(Cc1cccnc1)CC2,11.2µM*
O=C(O)c1[nH]ncc1CN1CCc2[nH]nc(-c3ccc(-c4ccccc4)cc3)c2C1,10.2%
CCC(=O)N1CCN(c2nc3c(s2)CC(C(=O)NCc2ccccc2)CC3)CC1 (stereo unspecified),7.94µM*
COc1ccc(NC(=O)CSc2nc(-c3ccccc3)nc3cc(=O)[nH]n23)cc1,i
COC(=O)CNC(=O)N1CCC2(CC1)CC(N(Cc1ccc(F)cc1)C1CC1)CCO2 (stereo unspecified),-2.0%
Cc1noc(C)c1S(=O)(=O)N1CCC2(C1)C(=O)N(C)c1ccccc12 (stereo unspecified),-12.5%
O=C(NC[C@H]1OC[C@@H](NC2CCCC2)[C@@H]1O)Nc1ccccc1,-9.6%[44.1 µM]
O=C(NCc1nnc2n1C(C(=O)N1CCN(c3ncccn3)CC1)CC2)Nc1cccnc1 (stereo unspecified),3.8%
CCCCCC(=O)Nc1ccc([C@H]2OCC(=O)N[C@@H]2CO)cc1,i
CCOCCn1cnc(-c2ccccc2)c1-c1ccccc1OCC(N)=O,-16.3%
O=C(O)C1(n2cnc3ccccc32)CCN(c2nc3ccccc3s2)CC1,-12.5%
CCC(=O)N1CCC2(CC1)CC(N(Cc1ccccc1)C1CC1)CCO2 (stereo unspecified),-19.8%
SMILES,Pf Dd2 growth
COCCn1ncc(N2CCC(NC(=O)C(C)(C)C)CC2)cc1=O,13.4%
COc1ccc(C(=O)N2CCC(c3n[nH]c(=O)n3Cc3ccc(F)cc3)CC2)c(OC)n1,-17.0%
CC(C)(C)CN1CCOC[C@H]1c1ncc(-c2ccc(F)cc2F)[nH]1,i
Cc1ccccc1Nc1c(-c2cccnc2)nc2cccc(C)n12,-24.2%
O=C(NC1CCCCC1)N1CCN(c2ccc(Cl)nn2)C(=O)C1,-8.1%
CN1C(=O)[C@H]2CN(Cc3ccco3)C[C@H]2C1=O,42.0%
COc1cccc([S+](=O)([O-])N2CCc3nc(C4CC4)nc(-c4ccc(Cl)cc4)c3CC2)c1,12.6µM*
O=C(c1cn(CCC2CCCCN2)nn1)N1CCc2nc[nH]c(=O)c2CC1 (stereo unspecified),1.8%
CC1=C[C@@H](CNC(=O)COCC(=O)O)[C@H](C(C)C)C[C@H]1Cc1nc2ccc(F)cc2[nH]1,9.0%[44.1 µM]
CCOC(=O)N1CCc2c(sc3c2c(=O)n(-c2ccc(Cl)cc2)c(=O)n3CC(C)C)C1,17.2%
CC(=O)N1CCCN(c2ncnc3c2CN(c2ccc([N+](=O)[O-])cc2)C(=O)N(C)C3)CC1,-13.7%
Cn1cnc(S(=O)(=O)NCCc2noc(-c3ccncc3)n2)c1,51.6%
COc1ccccc1CC(=O)N1CCCc2ncc(C(=O)Nc3ccc(OC)c(OC)c3)cc21,-33.9%
COc1ccccc1CC(=O)NC(C)C(=O)N1CCN(c2ccccn2)CC1 (stereo unspecified),i
COc1cccc(CC(=O)N[C@@H]2C[C@H](Cn3cc(CN(C)C)nn3)[C@@H](O)[C@H]2O)c1,5.2%
O=C1NCC2(CCN(C(=O)c3ccc(C(F)(F)F)cc3)CC2)Oc2ccccc21,i
Cc1cnc(CCNC(=O)Nc2ccc3c(c2)OCCO3)n1C1CC1,-16.5%
COCc1nc(C2CCCN(C(=O)c3cccc(C)c3)C2)no1 (stereo unspecified),59.2%
CN1CC(=O)N(C2CCCNC2)Cc2c(NC3CCN(Cc4ccccc4)CC3)ncnc21 (stereo unspecified),-2.9%
O=C1CC(c2ccccc2)N(C(=O)CNC(=O)c2ccc3cc[nH]c3c2)CCCCCN1 (stereo unspecified),10µM*
Cn1cnnc1CC1CCN(C(=O)c2cn3ccsc3n2)CC1,14.4%
COc1ccc(F)cc1C(=O)NCc1c(C)ncc2c1CCNC2,-15.7%
COC(=O)N1CC2(Cc3ccccc3N(C(C)=O)C2)C1,28.4%[44.1 µM]
CCn1cc(S(=O)(=O)N2CC(F)(F)C[C@H]2c2nc(C)no2)cn1,8.7%
CCCNC(=O)N1CC(Oc2cccc(-c3nc(-c4ccccc4)no3)c2)C1,2µM*
SMILES,Pf Dd2 growth
O=C(CCC1CCN(C(=O)c2ccccc2)CC1)Nc1cccnc1,-1.5%
O=C(c1ccc(Cl)cc1)N1CC2(CCN(CC3CC3)C2)Cc2ccccc21 (stereo unspecified),6.31µM*
Cc1cc2cc(-c3c(C)noc3C)nc(NC3CC3)c2o1,-9.0%[44.1 µM]
O=C(c1nc(-c2ccc(Cl)nc2)c2cnccn12)N1CCOCC1,5.0%
COc1ccccc1N1CCN(C(=O)Nc2cn(CC(C)C)c(=O)c3ccccc23)CC1,44.8%[5.79 µM]
COc1ccccc1CN1CCc2nc(C(=O)Nc3ccc(Cl)cc3)oc2CC1,-3.6%[44.1 µM]
COc1cccc(-c2cc(-c3ccccc3)nc3c(C)noc23)c1,14.1µM*
O=S(=O)(c1ccccc1)N1CCCC(Cc2noc(-c3cnccn3)n2)C1 (stereo unspecified),i
COc1ccc(C(=O)N2C(C(=O)NC(C)C)COC23CCN(C(=O)c2ccc(F)cc2)CC3)cc1 (stereo unspecified),-5.6%
c1cncc(-c2cc(-c3cccc(N4CCOCC4)c3)cn3cncc23)c1,-27.6%[44.1 µM]
Cc1cc(NC(=O)CSc2nc3c([nH]c4ccccc43)c(=O)n2-c2ccccc2)no1,-25.8%
Cc1ccccc1Nc1c(-c2ccc(Cl)s2)nc2cccc(C)n12,-18.8%
Cc1noc([C@@H]2CN(C(=O)Cc3cccc4ccccc34)C[C@H]2CO)n1,-18.2%
